From PubChem BioAssay AID1159567 (Broad Institute, 2015)
Screen size: about 1,300 compounds; about 1,200 (92%) were called active. So high a share suggests a set chosen from earlier hits. The list shows a part of the results. Measured potencies and affinities stand elsewhere. Results filed as inconclusive are left out. The rule behind the calls is not given here.

Experiment: P. falciparum Dd2 growth inhibitors, dose response, SYBR Green, cherry-picked samples (AID 1159567)
Conditions: Plasmodium falciparum Dd2 growth, SYBR Green fluorescence; series mostly up to 19.5 µM

outcome, inactive:
O=C(O)C[C@@H]1C[C@@H]2c3cc(NS(=O)(=O)c4ccccc4)ccc3O[C@@H]2[C@H](CO)O1
C[C@@H]1CN([C@@H](C)CO)C(=O)c2cc(NC(=O)C3CC3)ccc2O[C@H]1CN(C)CC1CCCCC1
CCC(=O)N[C@H]1C=C[C@H](CC(=O)NCC2CCCCC2)O[C@@H]1CO
C[C@H]1CN([C@@H](C)CO)C(=O)CCCn2cc(nn2)CO[C@@H]1CN(C)C(=O)Nc1ccc(N2CCCCC2)cc1
C[C@H]1CN([C@@H](C)CO)C(=O)CCCn2nncc2CO[C@H]1CN(C)C(=O)Nc1ccc(N2CCCCC2)cc1
COc1cccc(CNC(=O)[C@H]2[C@H](CO)[C@H]3Cn4c(cccc4=O)[C@@H]2N3C(=O)C2CCCC2)c1
O=C(c1cccnc1)N1CC2(C1)[C@@H](c1ccccc1)[C@@H](CO)N2C(=O)CC1CC1
COc1ccc(CNC(=O)C[C@H]2C=C[C@@H](NS(=O)(=O)c3cccc(OC)c3)[C@@H](CO)O2)cc1
C[C@H](O)C#Cc1cnc2c(c1)C(=O)N([C@@H](C)CO)C[C@@H](C)[C@@H](CN(C)C(=O)Cc1ccncc1)O2
O=C(Nc1ccccc1F)N1C[C@@H]2[C@H](c3ccccc31)[C@H](CO)N2C(=O)C1CCOCC1
O=C(Nc1ccc(F)cc1)N1C[C@H]2[C@@H](c3ccccc31)[C@@H](CO)N2Cc1cocn1
CN(C)CC#Cc1ccc([C@@H]2[C@H](CO)N3C(=O)CN(C(=O)Cc4cccnc4)C[C@@H]23)cc1
COc1ccc(CN(C)C[C@@H]2OCc3cn(nn3)CCCC(=O)N([C@H](C)CO)C[C@H]2C)cc1
C[C@@H]1CN([C@@H](C)CO)C(=O)c2c(c3ccccc3n2C)-c2ccccc2CO[C@H]1CN(C)Cc1ccc(Cl)c(Cl)c1
O=C1CN(Cc2ccc(F)cc2)C[C@@H]2[C@@H](c3ccc(Br)cc3)[C@H](CO)N12
Cc1noc(C)c1NC(=O)Nc1ccc2c(c1)C(=O)N([C@H](C)CO)C[C@@H](C)[C@@H](CN(C)S(C)(=O)=O)O2
COc1ccc2c3c([nH]c2c1)[C@@H](CO)N(C(C)=O)CC31CN(C(=O)CN2CCOCC2)C1
COCC(=O)N1CC2(C1)CN(C(=O)CN1CCOCC1)[C@@H](CO)c1c2c2ccc(OC)cc2n1C
CCCNC(=O)Nc1ccc2c(c1)C(=O)N(C)C[C@H](OC)[C@@H](C)CN(C(=O)C1CCOCC1)[C@@H](C)CO2
COCC(=O)Nc1ccc2c(c1)OC[C@@H](C)N(C(=O)NC(C)C)C[C@@H](C)[C@@H](OC)CN(C)C2=O
COc1ccccc1S(=O)(=O)N(C)C[C@H]1OCc2cn(nn2)CCCC(=O)N([C@@H](C)CO)C[C@@H]1C
CO[C@H]1CN(C)C(=O)c2ccc(NC(=O)CC(F)(F)F)cc2OC[C@@H](C)N(CC2CC2)C[C@H]1C
COc1ccc2c3c(n(C)c2c1)[C@H](CO)N(Cc1cccnc1)CC31CN(C(=O)NC(C)C)C1
N#C[C@@H]1[C@H](c2ccccc2-c2ccccc2F)[C@H](CO)N1C(=O)C1CCOCC1
N#C[C@@H]1[C@@H](c2ccccc2-c2ccccc2F)[C@H](CO)N1C(=O)C1CC1
N#C[C@H]1[C@@H](c2ccccc2-c2ccccc2F)[C@@H](CO)N1C(=O)C1CCOCC1
C[C@@H]1CN([C@H](C)CO)C(=O)c2cc(NC(=O)CCC(F)(F)F)ccc2O[C@H]1CN(C)C(=O)NC1CCCCC1
C[C@H](CO)N1C[C@H](C)[C@@H](CN(C)C(=O)CCCN(C)C)OCc2cnnn2CCCC1=O
O=C(C[C@@H]1C=C[C@@H](NC(=O)C2CCC2)[C@H](CO)O1)NC1CCC1
CN1C(=O)c2cc(NC(=O)c3ccc4c(c3)OCO4)ccc2OC[C@@H]2O[C@@H](CC(=O)O)CC[C@@H]21
CO[C@@H]1CN(C)C(=O)c2cc(NC(C)=O)ccc2OC[C@@H](C)N(C(=O)Cc2cccnc2)C[C@H]1C
COCC#Cc1ccc([C@H]2[C@H](CO)N3C(=O)CN(C(=O)CN4CCOCC4)C[C@@H]23)cc1
CN(C)CC(=O)Nc1ccc2c(c1)[C@@H]1C[C@H](CC(=O)N3CCOCC3)O[C@@H](CO)[C@@H]1O2
C[C@H]1CN([C@@H](C)CO)C(=O)Cc2cc(NC(=O)CCC(F)(F)F)ccc2O[C@H]1CN(C)S(C)(=O)=O
CN(C)C(=O)c1cccc(-c2ccccc2[C@@H]2[C@@H](C#N)N(C(=O)C3CC3)[C@H]2CO)c1
COCC(=O)N1[C@@H](C#N)[C@H](c2ccccc2-c2ccccc2)[C@@H]1CO
COCC(=O)N1[C@H](C#N)[C@@H](c2ccccc2-c2ccccc2)[C@H]1CO
CO[C@H]1CN(C)C(=O)c2ccc(NS(=O)(=O)CC(F)(F)F)cc2OC[C@H](C)N(C)C[C@@H]1C
CO[C@H]1CN(C)C(=O)c2cc(NS(=O)(=O)c3ccccc3C)ccc2OC[C@H](C)N(C)C[C@H]1C
O=C(C[C@H]1C=C[C@H](NC(=O)Cc2ccccn2)[C@H](CO)O1)NCCc1ccccc1
CCC(=O)N1[C@H](CO)[C@H](c2ccccc2)[C@@H]1CN(CC)C(=O)c1cccc(F)c1
CCCNC(=O)Nc1ccc2c(c1)C(=O)N(C)C[C@@H](OC)[C@H](C)CN(C(=O)C1CCOCC1)[C@@H](C)CO2
CCCNC(=O)Nc1ccc2c(c1)C(=O)N(C)C[C@H](OC)[C@@H](C)CN(C(=O)C1CCOCC1)[C@H](C)CO2
COCC(=O)N1[C@H](C#N)[C@@H](c2ccccc2C2=CCCC2)[C@@H]1CO
CO[C@H]1CN(C)C(=O)c2cc(NC(C)=O)ccc2OC[C@H](C)N(Cc2ccncc2)C[C@H]1C
CO[C@H]1CN(C)C(=O)c2cc(NC(C)=O)ccc2OC[C@H](C)N(Cc2ccncc2)C[C@@H]1C
